Inconclusive results are not listed. Calls of active or inactive are those of the source. Calls follow the shape of the dose curve; as a rule, active = well fitted curve in the direction sought with a large enough effect; inconclusive = small, poorly fitted or top-dose-only effect, or another doubt; inactive = no such curve, though single readings can be large; an effect the other way counts as inactive or inconclusive.

The target of experiment [1] is Metallo-beta-lactamase type 2 (Klebsiella pneumoniae) (UniProt C7C422). Put plainly: qHTS to identify inhibitors of the New Delhi Metallo-beta-lactamase (NDM): assay validation screen against the NCATS LOPAC Collection (AID 1794843).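 Also: nitrocefin turnover by NDM-1 measured as 485 nm absorbance at plateau; % is scaled to controls: 0 for no effect and ±100 for the full control effect.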 The gist of the method: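 Enzyme 2 nM final, 50 mM HEPES pH 7.0, 1 uM ZnSO4, 0.01% Tween20; cpds in DMSO, preincub w/ enzyme; + nitrocefin (50 uM stock); A485 at plateau; no-enzyme column as blank.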
(In general: In qHTS, concentration-response curves come from the screen itself.)

Experiment [2] deals with Glutathione peroxidase 1 (Homo sapiens) (UniProt P07203). Briefly: Primary qHTS Assay for Inhibitors of Recombinant Selenoprotein Glutathione Peroxidase 1 (GPX1) (AID 1845191). Also: nearly all actives have a fitted effect of over 65% in size. The method, boiled down:
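GR-coupled assay: compounds preincubated 30 min at room temperature with GPX1, then reaction started with CHP; final 10 nM GPX1, 1 mM GSH, 0.5 mM CHP, 0.5 mM NADPH, 100 nM GR, 0.01% BSA, pH 7.5 Tris buffer. NADPH fluorescence (340/450 nm) read at 0 and 15 min.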

Experiment [3] concerns the target Phospholipid hydroperoxide glutathione peroxidase GPX4 (Homo sapiens) (UniProt P36969). Briefly: Primary qHTS Assay for Inhibitors of Recombinant Selenoprotein Glutathione Peroxidase 4 (GPX4) (AID 1845192). Also: nearly all actives have a fitted effect of over 65% in size. As to activity change, negative = inhibition: % is scaled to controls: 0 for no effect and ±100 for the full control effect. The gist of the method: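 GR-coupled assay: recombinant GPX4 preincubated 30 min with compound at room temperature; final 200 nM GPX4, 1 mM GSH, 0.5 mM cumene hydroperoxide, 0.5 mM NADPH, 100 nM GR, 0.01% BSA, pH 7.5 Tris. NADPH fluorescence (340/450 nm) read at 0 and 15 min.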

Experiment [4] is described as follows: Quantitative High-Throughput drug screen in 47 multiple myeloma cell lines against the NCATS MIPE library collection: FR4_PLB cell viability assay (AID 1918924;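 also: 100% = DMSO-treated cells and 0% = wells with media only; nearly all actives have a fitted effect of over 35% in size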). The method, boiled down:
(§1)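 Inhibition of cell viability is measured here. Each line was plated at 500 cells per well, treated with MIPE 4.0 drugs, kept 48 hours at 37C, then assayed for ATP content by CellTiter-Glo luminescence.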

Experiment [5] is described as follows: Quantitative High-Throughput drug screen in 47 multiple myeloma cell lines against the NCATS MIPE library collection: Delta47_JCRB cell viability assay (AID 1918925; also: potency is read from the fitted curve at half-maximal effect; nearly all actives have a fitted effect of over 45% in size). The gist of the method:
(§2)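 Primary qHTS used for cherry-picking: cells at 500/well, library compounds for 48 h (37C, 5% CO2), luminescent ATP assay.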

Experiment [6] is described as follows: Quantitative High-Throughput drug screen in 47 multiple myeloma cell lines against the NCATS MIPE library collection: ARD_JJKsccE7 cell viability assay (AID 1918929;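 also: 100% = DMSO-only wells and 0% = media-only wells without cells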). The method, boiled down:
as §2

Experiment [7] in a line: Quantitative High-Throughput drug screen in 47 multiple myeloma cell lines against the NCATS MIPE library collection: Karpas620_DSMZ cell viability assay (AID 1918959). Also: nearly all actives have a fitted effect of over 30% in size. Also: potency is read from the fitted curve at half-maximal effect. The gist of the method: as §1
The nature of experiment [8]: Quantitative High-Throughput drug screen in 47 multiple myeloma cell lines against the NCATS MIPE library collection: AMO1_DSMZ cell viability assay (AID 1918927;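 also: 100% = DMSO only wells and 0% = cell-free media only wells; nearly all actives have a fitted effect of over 30% in size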). The gist of the method:
as §2

Experiment [9] in a line: Quantitative High-Throughput drug screen in 47 multiple myeloma cell lines against the NCATS MIPE library collection: KMM1_JCRB cell viability assay (AID 1918960).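 Also: 100% = DMSO-treated cells and 0% = medium-only wells; nearly all actives have a fitted effect of over 30% in size.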 The method, boiled down:
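Here, 48 h treatment with MIPE 4.0 agents at 37 °C preceded an ATP luminescence read. Plating density was 500 cells per well.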

In experiment [10] the target is Nuclear receptor subfamily 1 group I member 3 (Homo sapiens) (UniProt Q14994). Put plainly: Primary qHTS for antagonist of constitutive androstane receptor (CAR) against the NCATS DSHEA and TCM libraries (AID 1794836).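 Also: HepG2 cells stably expressing hCAR with CYP2B6 luciferase reporter stimulated by CITCO.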 The gist of the method: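 HepG2-CYP2B6-hCAR cells, attached 5 h, given compounds plus CITCO agonist […], incubated 24 h at 37 C. Luciferase luminescence read, multiplexed with CellTiter-Fluor viability (Ex/Em 405/540 nm).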

Experiment [11] in a line: NCATS anti-infectives library activity on HEK293 viability as a counter-qHTS vs the C. elegans viability qHTS (AID 1745854).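 Also: HEK293 cells exposed to compounds for 24 hr before the viability read; % is scaled to controls: 0 for no effect and ±100 for the full control effect.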 The gist of the method: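 Cytotoxicity in human HEK293 cells is measured by ATP-dependent CellTiter-Glo luminescence following a 24 hr incubation with titrated library compounds at 37C. Top final concentration is 41.7 uM.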
Experiment [12] concerns the target Guanidinoacetate N-methyltransferase (Homo sapiens) (UniProt Q14353). Briefly: Confirmatory Screen for Target Class Profiling of Small Molecule Inhibitors of Methyltransferases (AID 1745852). As to activity change, negative = inhibition: % is scaled to controls: 0 for no effect and ±100 for the full control effect. As to conditions: MTase-Glo luminescence, SAH detection, recombinant enzyme; at 57.3 µM (top of the series).
For experiment [13], the target named is Nicotinamide N-methyltransferase (Homo sapiens) (UniProt P40261). Described as above. Particulars: MTase-Glo luminescence, SAH detection, recombinant enzyme; measured here: NNMT max response; stronger effect = lower value.
For experiment [14], the target named is Phenylethanolamine N-methyltransferase (Homo sapiens) (UniProt P11086). The description is as above. As to conditions: MTase-Glo luminescence, SAH detection, recombinant enzyme; measured here: PNMT max response; stronger effect = lower value.
Experiment [15] addresses Luciferin 4-monooxygenase (Photinus pyralis) (UniProt P08659). Put plainly: Primary firefly luciferase (FLuc) qHTS assay for identification of artifact compounds. (AID 1845220).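 Also: plate controls were DMSO vehicle for no effect and no enzyme for full effect; nearly all actives have a fitted effect of over 60% in size.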 As to conditions: outcome: dose series up to 54.1 µM unless noted. The gist of the method: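 Enzymatic FLuc inhibition assay: compounds pre-exposed to luciferin/ATP (10 uM each) for 15 min, then purified P. pyralis enzyme at 10 nM added. Read-out: luminescence at 5 min.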

The subject of experiment [16] is Nanoluciferase (engineered Oplophorus gracilirostris luciferase). Put plainly: Primary Nanoluciferase (NLuc) qHTS assay for identification of artifact compounds. (AID 1845222).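 Also: NLuc secreted into diluted conditioned medium of S16 cells; 0% = DMSO and -100% = no enzyme.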 The gist of the method:
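S16 cell supernatant NLuc, 1:55; cpds qHTS; 15 min RT dark; Nano-Glo substrate 1:100, 5 min; luminescence; Hill fit of % inhibition.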

A short description of experiment [17]: Primary redox qHTS assay for identification of artifact compounds. (AID 1845223).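 Also: 0% = DMSO and 100% = reference compound.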 The method, boiled down: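 Amplex Red (25 uM) and HRP (250 mU/mL) in HBSS, with compounds for 15 min, then 250 uM DTT for 30 min, room temperature, dark. Fluorescence 525/598 nm read; normalized to DMSO and 10 uM DA3003; Hill fit.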

Chain of Phospholipid hydroperoxide glutathione peroxidase GPX4 (Homo sapiens) (P36969 whole entry, looked up): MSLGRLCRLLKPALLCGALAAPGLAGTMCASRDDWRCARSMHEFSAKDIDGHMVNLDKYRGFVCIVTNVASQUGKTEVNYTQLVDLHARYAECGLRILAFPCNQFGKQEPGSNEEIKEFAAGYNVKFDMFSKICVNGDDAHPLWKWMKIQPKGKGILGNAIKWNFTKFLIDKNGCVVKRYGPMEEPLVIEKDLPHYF
Chain of Glutathione peroxidase 1 (Homo sapiens) (P07203 whole entry, looked up): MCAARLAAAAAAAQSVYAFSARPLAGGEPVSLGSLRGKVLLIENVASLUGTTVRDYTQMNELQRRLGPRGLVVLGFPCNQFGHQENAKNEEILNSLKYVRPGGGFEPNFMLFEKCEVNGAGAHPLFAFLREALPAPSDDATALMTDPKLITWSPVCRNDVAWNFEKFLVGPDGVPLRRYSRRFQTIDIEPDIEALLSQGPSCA
Chain of Metallo-beta-lactamase type 2 (Klebsiella pneumoniae) (C7C422 whole entry, looked up): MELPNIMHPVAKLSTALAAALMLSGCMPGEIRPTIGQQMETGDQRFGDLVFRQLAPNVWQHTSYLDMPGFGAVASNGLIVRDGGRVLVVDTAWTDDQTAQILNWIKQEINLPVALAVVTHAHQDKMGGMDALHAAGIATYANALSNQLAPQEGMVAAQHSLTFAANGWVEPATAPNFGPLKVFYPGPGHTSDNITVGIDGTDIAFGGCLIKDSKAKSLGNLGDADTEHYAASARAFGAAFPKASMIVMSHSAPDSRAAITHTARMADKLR
Chain of Nuclear receptor subfamily 1 group I member 3 (Homo sapiens) (Q14994 whole entry, looked up): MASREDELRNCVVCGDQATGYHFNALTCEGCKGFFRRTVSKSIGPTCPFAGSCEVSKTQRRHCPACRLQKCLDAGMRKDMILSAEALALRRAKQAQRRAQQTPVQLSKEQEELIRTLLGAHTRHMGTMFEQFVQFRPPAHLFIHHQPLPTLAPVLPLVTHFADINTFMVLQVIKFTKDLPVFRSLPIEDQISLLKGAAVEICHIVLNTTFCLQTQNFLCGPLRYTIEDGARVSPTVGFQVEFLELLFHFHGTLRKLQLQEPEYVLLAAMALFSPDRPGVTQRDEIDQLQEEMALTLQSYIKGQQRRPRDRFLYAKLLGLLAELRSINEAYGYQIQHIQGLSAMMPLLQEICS
Chain of Phenylethanolamine N-methyltransferase (Homo sapiens) (P11086 whole entry, looked up): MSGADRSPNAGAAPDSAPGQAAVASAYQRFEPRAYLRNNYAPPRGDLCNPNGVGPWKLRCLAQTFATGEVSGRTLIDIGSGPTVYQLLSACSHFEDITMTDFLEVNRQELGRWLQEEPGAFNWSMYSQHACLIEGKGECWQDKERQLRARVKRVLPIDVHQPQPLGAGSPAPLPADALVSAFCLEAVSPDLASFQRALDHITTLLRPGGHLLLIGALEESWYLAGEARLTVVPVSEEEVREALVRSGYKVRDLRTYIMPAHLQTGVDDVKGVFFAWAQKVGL
Chain of Nicotinamide N-methyltransferase (Homo sapiens) (P40261 whole entry, looked up): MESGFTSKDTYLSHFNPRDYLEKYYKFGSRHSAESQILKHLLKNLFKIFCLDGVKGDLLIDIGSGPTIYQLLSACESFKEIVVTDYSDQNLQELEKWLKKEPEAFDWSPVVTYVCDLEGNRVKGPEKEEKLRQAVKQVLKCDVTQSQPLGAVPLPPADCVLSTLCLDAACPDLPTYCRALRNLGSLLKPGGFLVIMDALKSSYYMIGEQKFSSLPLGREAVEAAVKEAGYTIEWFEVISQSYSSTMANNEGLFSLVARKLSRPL

As for `O=P1(N(CCCl)CCCl)NCCCO1` (stereo unspecified), the outcome in experiment [1] is “inactive”. The Potency result in [2], in [3], in [4] and in experiment [6] was “inactive” in each case. Further, the Potency in [5] is 14.8 µM (active); in experiment [7], 18.7 µM (active).

With `O=c1[nH]oc2c1CCNC2`, in [1], the outcome was “inactive”. Moreover, the Potency result in [2] and in experiment [3] was “inactive” in each case.

In the case of `CN1C(=O)CCS(=O)(=O)C1c1ccc(Cl)cc1` (stereo unspecified), the outcome in experiment [1] is “inactive”. The Potency entry in [2], in experiment [3], in experiment [8], in [6], in experiment [7] and in experiment [9] was “inactive” each time.

As to `O=C(O)c1cc(O)c(O)c(O)c1`, the outcome in [10] was “inactive”.

Consider `CN1C[C@H](C(=O)N[C@]2(C)O[C@@]3(O)[C@@H]4CCCN4C(=O)[C@H](Cc4ccccc4)N3C2=O)C=C2c3cccc4[nH]cc(c34)C[C@H]21`, for which the Potency entry in [2] is “inactive”.

As for `COP(=S)(OC)Oc1ccc(S(=O)(=O)N(C)C)cc1`, the Potency result in experiment [2] and in [3] was “inactive” in each case.

In the case of `O=C1c2ccccc2C(=O)c2ccccc21`, the outcome in [11] was “inactive”. The Potency entry in [2] and in experiment [3] was “inactive” in each case.

For `C[C@]12CC[C@H]3[C@@H](CCC4=CC(=O)CC[C@@H]43)[C@@H]1CC[C@@H]2OC(=O)CCC1CCCCC1`, the Potency result in experiment [2] is “inactive”.

With `COc1cccc2c1C(=O)c1c(O)c3c(c(O)c1C2=O)C[C@@](O)(C(=O)CO)CC3OC1CC(N2CCOC(OC)C2)C(O)C(C)O1` (stereo partly specified), the Potency result in [2] was “inactive”.

In the case of `c1ccc2c(c1)sc1ccccc12`, the Potency entry in experiment [2] and in experiment [3] was “inactive” each time.

For `NCCc1ccc(O)cc1`, in experiment [12], the activity change, negative = inhibition stood at 0.255%. In addition, the figures for the activity in [13] and in experiment [14] were -9.22% and -8.79%, respectively. The outcome in [1] was “inactive”. The Potency entry in experiment [2] and in experiment [3] was “inactive” each time.

As for `CC(C)N(CCC(C(N)=O)(c1ccccc1)c1ccccn1)C(C)C` (stereo unspecified), the outcome in experiment [1], in experiment [15], in experiment [16] and in experiment [17] was “inactive” in each case. In addition, the Potency entry in experiment [2] and in [3] was “inactive” throughout.

Turning to `CC(C)(C)NCC(O)c1ccccc1Cl` (stereo unspecified), the outcome in [11] and in [1] was “inactive” in each case. The Potency entry in experiment [2] and in experiment [3] was “inactive” each time.

`O=C(O)CCCC[C@@H]1SC[C@@H]2NC(=O)N[C@@H]21`: the outcome in [10] is “inactive”.

Take `Nc1ccc(C(=O)O)cc1`: the outcome in [10] was “inactive”.

Regarding `Cc1ncsc1CCCl`, the outcome in experiment [1] is “inactive”. The Potency result in experiment [2] and in experiment [3] was “inactive” in each case.

Regarding `O=[N+]([O-])O[C@H]1CO[C@H]2[C@@H]1OC[C@H]2O[N+](=O)[O-]`, the Potency entry in experiment [2] and in [3] was “inactive” throughout.

Regarding `COc1cccc(C(=O)CCN[C@@H](C)[C@H](O)c2ccccc2)c1`, the Potency result in experiment [2] and in [3] was “inactive” throughout.

For the molecule `NC(=O)c1cc([N+](=O)[O-])cc([N+](=O)[O-])c1`, the Potency result in experiment [2] and in experiment [3] was “inactive” in each case.

In the case of `CCC(C)C(C)(COC(N)=O)COC(N)=O` (stereo unspecified), the Potency result in experiment [2] and in experiment [3] was “inactive” each time.

Turning to `C[N+]1(CCF)[C@@H]2CC[C@H]1CC(OC(=O)C(O)(c1ccccc1)c1ccccc1)C2` (stereo partly specified), the Potency result in experiment [2] and in experiment [3] was “inactive” each time.

On to `C[C@@H]1CC2=CC(=O)CC[C@@H]2[C@H]2CC[C@@]3(C)[C@@H](CC[C@]3(C)O)[C@@H]21`, for which the Potency entry in experiment [2] and in experiment [3] was “inactive” each time.

The values are drawn from PubChem BioAssay (NCATS).
